Screening data deposited in PubChem BioAssay by Broad Institute.
This excerpt belongs to a sample that is enriched for hits.
Tg IFNy HTS = T. gondii growth inhibition with IFN-gamma, primary screen, cell-based; actives 3.8% (n = 69,000); activity change, negative = inhibition, % (concentration not given with the values); AID 1259416, 2018; Toxoplasma gondii growth in IFN-gamma-treated host cells; hits give low values; in the data active means activity change below about -70%, passing the limit was not always enough;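 further: host cells are HeLa cells infected with Toxoplasma gondii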
Of the large screens only hits and unclear results are named; the others gave an inactive call; ! = a repeat was not active.

Cc1ccc(C2c3[nH]c4ccccc4c3CCN2C(=O)C2CC2)cc1 (stereo not given)	none
Cc1ccccc1-c1nc(Cn2nnc(C(=O)Nc3ccc(Br)cc3F)c2C)c(C)o1	none
CN1CCN(C(=O)COCC2COc3ccccc3O2)C(c2ccccc2)C1 (stereo not given)	none
CCn1nc(C(=O)O)c2c1CCC(NCCc1cnccn1)C2 (stereo not given)	none
O=C(c1ccc(F)cc1)N1CC(C(=O)N2CCOCC2)C2(CCOCC2)C1 (stereo not given)	none
Clc1ccc(NCn2nnc3ccccc32)cc1	none
CCN(CC)C(=O)c1cc(=O)n(CC(=O)Nc2ccc(Br)cc2F)c2ccccc12	none
Cc1oc(-c2ccccc2)nc1Cc1noc(COc2ccc(F)cc2)n1	none
CCc1ccccc1S(=O)(=O)N1CCc2nc(-c3ccc(OC)cc3)sc2C1	Tg IFNy HTS -92
CCc1nc2cc(NC(=O)COc3ccccc3-c3nc(C)no3)ccc2n1CC	Tg IFNy HTS -74
COc1ccc(S(=O)(=O)Nc2ccc3c(c2)C(=O)N([C@@H](C)CO)C[C@@H](C)[C@H](CN(C)S(=O)(=O)c2ccc(Cl)cc2)OCCCC[C@H](C)O3)cc1	Tg IFNy HTS -102
CN1C[C@H]2CCCO[C@H]2[C@H](N(C)Cc2ccco2)C1	none
O=c1[nH]c(SCc2c(Cl)cccc2Cl)nc2ccnn12	none
COc1ccc(-c2cc(C(=O)Nc3ncc(-c4ccc(F)cc4)n3C)on2)cc1	none
O=C(NCCc1csc(-c2ccc(F)cc2)n1)c1ccc(F)cc1	Tg IFNy HTS -79
Cc1cccc(NC(=O)N2CCC3(CCC(C(=O)NCC4CC4)O3)CC2)c1 (stereo not given)	none
C[C@H]1CN([C@@H](C)CO)C(=O)CCCn2nncc2CO[C@@H]1CN(C)C(=O)c1ccc(N2CCN(C)CC2)cc1	none
CC(C)CCN1CCC2(CCCN(c3nncs3)C2)C1 (stereo not given)	none
Cc1ccc2[nH]c3c(=O)n(CCCN4CCN(C)CC4)cnc3c2c1	none
CCCCN(CC)C(=O)c1ncn2c1CN(CC1CC1)S(=O)(=O)c1ccccc1-2	none
COc1ccc(CN(CCN(C)C)c2ncccn2)cc1	none
COC[C@H]1CN(C)C[C@@]12CCN(C(=O)COc1ccccc1C)C2	none
CCOC(=O)c1cccc(NC(=O)C2CCN(S(=O)(=O)c3ccc4[nH]c(=O)ccc4c3)CC2)c1	none
O=C(NCC1CC1)[C@H]1C[C@@H]2CN(S(=O)(=O)c3ccc(F)cc3)C[C@H]1O2	none
CCOc1ccc2nc(SCC(=O)c3ccc4c(c3)OCCO4)c(C#N)cc2c1	none
CC1Cc2ccccc2N1c1ncnc2c1nnn2Cc1ccccc1Cl (stereo not given)	Tg IFNy HTS -94.3
CC(=O)N1C2CCN(Cc3nccs3)CC2C[C@H]1Cn1cncn1 (stereo not given in full)	none
O=C(NCCc1c[nH]c2ccc(Cl)cc12)c1sc2ncccc2c1-n1cccc1	none
C[C@@H]1CN(Cc2ccccc2F)CCN1CC(=O)Nc1ccc(N2CCCCCC2)cc1	none
O=C(O)c1ccc(NS(=O)(=O)c2cccc(C(=O)O)c2)cc1	none
CCOCC1CN(Cc2ccc3ccccc3n2)Cc2cncn2C1 (stereo not given)	none
COc1cc(C(=O)NC(C)c2ccc(OC)c3ccccc23)nc(OC)n1 (stereo not given)	none
CCN1CCOCC2(CCCN(C(=O)Cc3ccsc3)C2)C1 (stereo not given)	Tg IFNy HTS -80.3
NCCc1nc(NCc2ccccc2-n2cncn2)c2ccccc2n1	none
Cc1cnc(CNC(=O)CCCCN2Cc3ccccc3C2=O)cn1	none
Cc1cccc(C(=O)N2CCC3(CC2)CC(CC(=O)NC(C)C)c2ccccc23)n1 (stereo not given)	none
CC1(C)CC[C@]2(C(=O)O)CC[C@]3(C)C(=CCC4[C@@]5(C)CC[C@H](O)[C@@](C)(CO)C5CC[C@]43C)C2C1 (stereo not given in full)	none
O=c1[nH]c(=O)n([C@H]2C[C@H](O)[C@@H](CO)O2)cc1I	none
COc1cc(C(=O)Nc2ccc(-c3nc(-c4ccc(C)cc4)co3)cc2)cc(OC)c1OC	none
CCOc1cccc(C2c3[nH]c4ccccc4c3CCN2C(=O)c2ccco2)c1 (stereo not given)	Tg IFNy HTS -109
C[C@@H]1CCCCO[C@@H](CN(C)S(=O)(=O)c2ccc(Cl)cc2)[C@@H](C)CN([C@H](C)CO)C(=O)c2cc(NC(=O)Nc3ccc(C(F)(F)F)cc3)ccc2O1	none
Cc1nn(-c2ccccc2)c(C)c1CC(=O)NC(c1nccn1C)C1CC1 (stereo not given)	none
COc1ccccc1NC(=O)Nc1ccc(-c2nc(-c3ccc(C)cc3C)co2)cc1	none
Cc1cnn(Cc2nc(-c3ccc(NC(=O)c4ccc(F)cc4)cc3)oc2C)c1	Tg IFNy HTS -82
